According to PubChem BioAssay (NCATS):
Several values for one entry are separate records, joined by “and”; a condition that tells them apart may be missing. Equal values may be shown once. Inconclusive results are not listed. Activity calls are given as the source filed them. Calls follow the shape of the dose curve; as a rule, active = well fitted inhibition curve with a large enough effect; inconclusive = small, poorly fitted or top-dose-only effect; inactive = flat fitted curve, though single readings scatter.

Test system: KB-3-1
Test: Cytotoxic Profiling of Annotated Libraries Using Quantitative High-Throughput Screening (AID 1296008); also: nearly all actives have a fitted effect of over 60% in size
Details: Five cell lines viability, CellTiter-Glo ATP luminescence, 48-72 h; max response: hits give low values
Summary of the method: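 Cytotoxicity was measured as CellTiter-Glo ATP luminescence, read after 10 min at room temperature. Compound treatment of the cells lasted 48 or 72 hr at 37 degrees Celsius in a qHTS format.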
% is scaled to controls: 0 for no effect and ±100 for the full control effect; potency is read from the fitted curve at half-maximal effect.

Structure (SMILES) | max response | Potency
COc1ccc2c(c1)N(C[C@H](C)CN(C)C)c1ccccc1S2 | -8.39% (inactive) | 
Cc1ccc(C(C)(C)c2ccc(C)cc2)cc1 | -2.63% (inactive) | 
CC1CCCCN1CCCOC(=O)c1ccccc1 (stereo not given) | 7.8% (inactive) | 
O=C(NNCNNC(=O)c1ccncc1)c1ccncc1 | 1.42% (inactive) | 
CC(CCc1ccc(O)cc1)NCC(O)c1ccc(O)cc1 (stereo not given) | 9.04% (inactive) | 
CC(=O)Nc1ccc(OC(C)=O)cc1 | 6.1% (inactive) | 
C=N[C@@H](C(=O)N[C@@H]1C(=O)N2[C@@H]1SC(C)(C)[C@@H]2C(=O)O)c1ccccc1 | 0.762% (inactive) | 
CC(=O)N[C@@H]([C@@H](O)[C@H](O)[C@H](O)CO)[C@@H](O)CC(=O)C(=O)O | 10.5% (inactive) | 
CCC(=O)OC(OP(=O)(CCCCc1ccccc1)CC(=O)N1C[C@H](C2CCCCC2)C[C@H]1C(=O)O)C(C)C (stereo not given in full) | 3.39% (inactive) | 
C[C@@H](O)[C@H]1C(=O)N2C(C(=O)[O-])=C(SC3Cn4cnc[n+]4C3)[C@H](C)[C@H]12 (stereo not given in full) | 1.34% (inactive) | 
O=C(CCCCCCCCCCCCC1CCCC1)Nc1ccc(S(=O)(=O)c2ccc(NC(=O)CCCCCCCCCCCCC3CCCC3)cc2)cc1 | 4.77% (inactive) | 
Nc1nc(/C(=C/CC(=O)O)C(=O)N[C@@H]2C(=O)N3C(C(=O)O)=CCS[C@H]23)cs1 | -7.11% (inactive) | 
CO/N=C(\C(=O)N[C@@H]1C(=O)N2C(C(=O)O)=C(CSC(=O)c3ccco3)CS[C@H]12)c1csc(N)n1 | 1.31% (inactive) | 
C=C1[C@@H]2CC[C@@H](C2)C1(C)C | -10.2% (inactive) | 
C=Cc1ccc(S(=O)(=O)O)cc1 | 36.9% (inactive) | 
O=S(=O)(O)CC(S)CS (stereo not given) | 3.44% (inactive) | 
CN1C(=O)OC(C)(C)C1=O | 3.96% (inactive) | 
Cc1ncc[nH]1 | 3.25% (inactive) | 
O=C(OC1C[C@@H]2CC3C[C@H](C1)N2CC3=O)c1c[nH]c2ccccc12 (stereo not given in full) | -14.8% (inactive) | 
O=C(O)CN(CC(=O)O)CC1=CC2C(=CC1=O)Oc1cc(O)c(CN(CC(=O)O)CC(=O)O)cc1C21OC(=O)c2ccccc21 (stereo not given) | -3.16% (inactive) | 

Structure (SMILES) | max response | Potency
[O]=[Bi][O][Bi]=[O] | -13.6% (inactive) | 
COC(=O)[C@@H](N)CS | -3.99% (inactive) | 
CC(C)CN(C[C@@H](OP(=O)(O)O)[C@H](Cc1ccccc1)NC(=O)O[C@H]1CCOC1)S(=O)(=O)c1ccc(N)cc1 | 1.96% (inactive) | 
CCCCCCCCCCCC(=O)OC[C@@H](O)C1OC[C@H](O)[C@H]1O (stereo not given in full) | 3.33% (inactive) | 
CN(C)c1ccc(C(=C2C=CC(=[N+](C)C)C=C2)c2c(O)c(S(=O)(=O)[O-])cc3cc(S(=O)(=O)O)ccc23)cc1 |  | 14.6 µM (active)
O=C1N=C2SCCN2C(=O)C1Cc1ccc(Cl)cc1 (stereo not given) | -9% (inactive) | 
O=C(O)c1ccc(OCCn2ccnc2)cc1 | 6.76% (inactive) | 
Nc1ncnc2c1ncn2[C@H]1CC[C@@H](CO)O1 | -2.72% (inactive) | 
NC(N)=NCC1COc2ccccc2O1 (stereo not given) | -6.36% (inactive) | 
NS(=O)(=O)c1cc2c(cc1Cl)NC(Cc1ccccc1)NS2(=O)=O (stereo not given) | -0.731% (inactive) | 
O=P(O)(O)OP(=O)(O)O | -8.71% (inactive) | 
CN1CCN(C(c2ccccc2)c2ccc(Cl)cc2)CC1 (stereo not given) | 0.99% (inactive) | 
FC(F)(F)C(F)(F)C(F)(F)C(F)(F)C(F)(F)C(F)(F)F | 6.4% (inactive) | 
CCOC(=O)[C@H](CS)NCCN[C@@H](CS)C(=O)OCC | 6.15% (inactive) | 
C[C@@H]1NC(=O)[C@@H](N)CNC(=O)[C@H](C2CCNC(N)=N2)NC(=O)/C(=C/NC(N)=O)NC(=O)[C@H](CNC(=O)C[C@@H](N)CCCN)NC1=O (stereo not given in full) | -2.35% (inactive) and -9.97% (inactive) | 
CC(C)CCCC(C)NC(C)C (stereo not given) | 0.846% (inactive) | 
CC1(C)S[C@@H]2[C@H](N3C(=O)C(c4ccccc4)NC3(C)C)C(=O)N2[C@H]1C(=O)O (stereo not given in full) | 3.76% (inactive) | 
CCCCC/C=C\C/C=C\C/C=C\CCCCC(=O)O | -2.17% (inactive) | 
CO/N=C(\C(=O)N[C@@H]1C(=O)N2C(C(=O)O)=C(CSc3nc(C)c(CC(=O)O)s3)CS[C@H]12)c1csc(N)n1 | 2.01% (inactive) | 
NCCCC[C@H](N)C(=O)O | 0.45% (inactive) | 
